This passage reports outcome and AC50 results from PubChem BioAssay (EPA / NIEHS).

Test [1] is described as follows: ATG_TAL_CIS: Attagene CIS-FACTORIAL HepG2 Assay for human TAL Basal Promoter (AID 2282966).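 Further: background control endpoint measuring basal TAL promoter reporter mRNA not a specific factor.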 The following applies: HepG2 Attagene cis-factorial TAL promoter reporter; actives raise or lower the signal. An outline of the steps:
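Fluorescence of labelled reporter cDNA fragments, resolved by capillary electrophoresis, gave the readout. Human HepG2 liver cells carried transiently transfected cis-element reporter units and were treated for 24 hours; activity was fitted bidirectionally against DMSO.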

Test [2] is described as follows: ATG_TGFb_CIS: Attagene CIS-FACTORIAL HepG2 Assay for human Transforming Growth Factor (TGF) (AID 2282967). The following applies: HepG2 Attagene CIS TGFb reporter, mRNA transcription; actives raise or lower the signal. The method in brief: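 Readout: fluorescently labeled reporter cDNA fragments resolved by capillary electrophoresis after RT-PCR. Transfected HepG2 cells dosed for 24 h; endogenous TF activity at TGFB1-linked cis element; gain or loss fitted relative to DMSO.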

In test [3] the target is Estrogen receptor (Homo sapiens) (UniProt P03372). In words: ATG_ERa_TRANS: Attagene TRANS-FACTORIAL HepG2 Assay for human Estrogen Receptor alpha (ERa) (AID 2282970; active means hit-call score of the fitted dose curve at least 0.9, where 1 is the maximum). To be noted: HepG2 Attagene TRANS ERa GAL4 reporter, mRNA. The method in brief:
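Human liver HepG2, transient transfection of multiple GAL4-UAS reporter units; TRANS format (exogenous NR-Gal4 chimera). 24 h dosing. Readout: reporter mRNA, RT-PCR, 6-FAM primer extension, HpaI digest, capillary electrophoresis. Positive direction vs DMSO.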

The target of test [4] is X-box-binding protein 1 (Homo sapiens) (UniProt P17861). The test is described as follows: ATG_Xbp1_CIS: Attagene CIS-FACTORIAL HepG2 Assay for human X-box Binding Protein 1 (XBP1) (AID 2282972). To be noted: HepG2 XBP1 cis-element reporter, Attagene multiplex; actives raise or lower the signal. The method in brief: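 HepG2 cells transiently transfected with multiple cis-element reporter units report endogenous TF activity; 24 h exposure, then reporter mRNA measured by RT-PCR, 6-FAM labelling, HpaI digestion and capillary electrophoresis. Bidirectional fitting versus DMSO.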
X-box-binding protein 1 (Homo sapiens), sequence (P17861 whole entry, looked up): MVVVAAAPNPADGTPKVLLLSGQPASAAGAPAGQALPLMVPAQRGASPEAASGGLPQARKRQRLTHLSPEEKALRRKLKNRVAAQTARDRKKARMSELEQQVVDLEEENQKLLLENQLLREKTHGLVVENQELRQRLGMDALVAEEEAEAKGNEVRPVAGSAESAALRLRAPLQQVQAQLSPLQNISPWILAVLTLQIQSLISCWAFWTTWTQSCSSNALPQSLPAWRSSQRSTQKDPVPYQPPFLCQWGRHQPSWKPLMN

The nature of test [5]: ATG_M_19_TRANS: Attagene TRANS-FACTORIAL HepG2 Assay for M19 Transcription Factor (Internal Marker) (AID 2282974; active means hit-call score of the fitted dose curve at least 0.9, where 1 is the maximum). To be noted: HepG2 Attagene TRANS-FACTORIAL M19 internal marker reporter. An outline of the steps:
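24 h chemical exposure of transiently transfected HepG2 (MRTU library). RNA → oligo(dT) RT → PCR → 6-FAM labelling → HpaI cut → CE fluorescence. Positive-direction fit vs DMSO baseline; background internal-marker readout.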

Test [6] has as its target Estrogen-related receptor gamma (Homo sapiens) (UniProt P62508). In words: ATG_ERRg_TRANS: Attagene TRANS-FACTORIAL HepG2 Assay for human Estrogen-Related Receptor gamma (ERRg) (AID 2282977; active means hit-call score of the fitted dose curve at least 0.9, where 1 is the maximum;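 further: hits increase reporter signal over DMSO so potencies reflect activators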). To be noted: HepG2 Attagene TRANS reporter, ERRg transactivation. The method in brief: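 HepG2 cells transiently transfected with multiplexed GAL4-UAS reporter units driven by chimeric NR-Gal4 proteins; 24 h exposure. Reporter mRNA quantified by RT-PCR, fluorescent labelling, HpaI digestion and capillary electrophoresis; gain of signal vs DMSO.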

The target in test [7] is Oxysterols receptor LXR-alpha (Homo sapiens) (UniProt Q13133). The test is described as follows: ATG_LXRa_TRANS: Attagene TRANS-FACTORIAL HepG2 Assay for human Liver X Receptor alpha (LXRa) (AID 2282980; active means hit-call score of the fitted dose curve at least 0.9, where 1 is the maximum). To be noted: HepG2 Attagene TRANS reporter, LXRa transactivation. An outline of the steps:
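Transfect HepG2 with GAL4-UAS multiplex reporter constructs (TRANS format, chimeric receptor-GAL4); treat 24 h; extract RNA, reverse-transcribe, PCR-amplify, FAM-label, HpaI-digest; resolve fragments by capillary electrophoresis. Upward response vs DMSO.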

Test [8] addresses Oxysterols receptor LXR-beta (Homo sapiens) (UniProt P55055). In words: ATG_LXRb_TRANS: Attagene TRANS-FACTORIAL HepG2 Assay for human Liver X Receptor beta (LXRb) (AID 2282981; active means hit-call score of the fitted dose curve at least 0.9, where 1 is the maximum). The following applies: HepG2 Attagene TRANS GAL4-LXRb reporter, mRNA. An outline of the steps: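 In this TRANS format, exogenous chimeric NR-Gal4 protein activity, not endogenous factors, drives reporter expression in transfected human HepG2 cells. Exposure lasted 24 h; reporter mRNA was read by fluorescent capillary electrophoresis.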

Test [9] concerns the target Hepatocyte nuclear factor 4-alpha (Homo sapiens) (UniProt P41235). In words: ATG_HNF4a_TRANS: Attagene TRANS-FACTORIAL HepG2 Assay for human Hepatocyte Nuclear Factor 4 alpha (HNF4a) (AID 2282982; active means hit-call score of the fitted dose curve at least 0.9, where 1 is the maximum). To be noted: HepG2 HNF4a transactivation reporter, mRNA readout. The method in brief: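 Cells used were human HepG2, transiently carrying GAL4-UAS reporter units read out against exogenous NR-GAL4 chimeras. Reporter transcript levels after 24 h dosing were quantified by fluorescent RT-PCR and capillary electrophoresis.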

A short description of test [10]: ATG_M_06_TRANS: Attagene TRANS-FACTORIAL HepG2 Assay for M06 Transcription Factor (Internal Marker) (AID 2282983; active means hit-call score of the fitted dose curve at least 0.9, where 1 is the maximum). To be noted: HepG2 Attagene TRANS M06 internal marker reporter. The method in brief: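 Transfect HepG2 with MRTUs → dose compounds 24 h → isolate RNA, oligo(dT) RT → PCR with reporter primers → 6-FAM primer extension → HpaI digest → CE fragment analysis. Positive direction vs DMSO.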

A short description of test [11]: ATG_M_32_TRANS: Attagene TRANS-FACTORIAL HepG2 Assay for M32 Transcription Factor (Internal Marker) (AID 2282984; active means hit-call score of the fitted dose curve at least 0.9, where 1 is the maximum;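 further: transcript level of a background control reporter unit measured by RT-PCR and capillary electrophoresis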). The following applies: HepG2 Attagene TRANS M32 internal marker reporter. An outline of the steps: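 Human hepatoma HepG2, transient MRTU transfection, 24 h treatment. RNA → RT-PCR → fluorescent primer extension → HpaI digest (2 h, 37 C) → CE. Positive-direction fit vs DMSO.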

Test [12] concerns the target Nuclear receptor subfamily 4 group A member 2 (Homo sapiens) (UniProt P43354). In words: ATG_NURR1_TRANS: Attagene TRANS-FACTORIAL HepG2 Assay for human Nuclear Receptor Related Protein 1 (NURR1) (AID 2282985; active means hit-call score of the fitted dose curve at least 0.9, where 1 is the maximum). The following applies: HepG2 Attagene TRANS reporter, mRNA readout. An outline of the steps: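 After 24 h chemical dosing, total RNA from transiently transfected HepG2 cells was reverse-transcribed and reporter cDNA PCR-amplified, FAM-labelled and analysed by capillary electrophoresis. Activity fitted in positive direction, DMSO as negative control.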

Test [13] concerns the target Transcriptional activator Myb (Homo sapiens) (UniProt P10242). The test is described as follows: ATG_Myb_CIS: Attagene CIS-FACTORIAL HepG2 Assay for human Myeloblastosis (Myb) Proto-Oncogene Transcription Factor (AID 2282986). The following applies: HepG2 Attagene CIS-FACTORIAL Myb reporter transcription; actives raise or lower the signal. The method in brief: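 HepG2, transient MRTU transfection (cis-element promoters, endogenous TF activity), 24 h compound exposure. Readout: reporter mRNA via RT-PCR, 6-FAM labeling, HpaI digest, capillary electrophoresis. Gain/loss fit vs DMSO.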

The target of test [14] is Nuclear respiratory factor 1 (Homo sapiens) (UniProt Q16656). In words: ATG_NRF1_CIS: Attagene CIS-FACTORIAL HepG2 Assay for human Nuclear Respiratory Factor 1 (NRF1) Orphan Gene (AID 2282987). The following applies: HepG2 NRF1 cis-element reporter, Attagene multiplex; actives raise or lower the signal. An outline of the steps:
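Endogenous NRF1-driven reporter transcription measured in transiently transfected human HepG2 liver cells. Readout: reporter mRNA by RT-PCR and capillary electrophoresis with fluorescence detection, 24 h post-dosing. Gain or loss of signal fitted relative to DMSO baseline.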

Test [15] in a line: ATG_NFI_CIS: Attagene CIS-FACTORIAL HepG2 Assay for human Nuclear Factor I (NFI) (AID 2282989). To be noted: HepG2 cis-regulatory reporter, NFI response element transcription; actives raise or lower the signal. An outline of the steps:
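Read-out: reporter mRNA via RT-PCR plus capillary electrophoresis with fluorescence detection. Transiently transfected HepG2 (endogenous TF activity on cis promoters), 24 h compound exposure; gain or loss of signal fitted against DMSO.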

In test [16] the target is Myc proto-oncogene protein (Homo sapiens) (UniProt P01106). In words: ATG_Myc_CIS: Attagene CIS-FACTORIAL HepG2 Assay for human Myelocytomatosis (Myc) Proto-Oncogene Transcription Factor (AID 2282990). To be noted: HepG2, Attagene cis-reporter transcription factor activity; actives raise or lower the signal. An outline of the steps:
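HepG2 cells transiently transfected with multiple cis-promoter-driven reporter transcription units, so endogenous TF activity is read. After 24 h compound exposure, reporter mRNA was quantified by RT-PCR, 6-FAM labelling, HpaI digestion and capillary electrophoresis; bidirectional fit versus DMSO.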

A short description of test [17]: ATG_VDRE_CIS: Attagene CIS-FACTORIAL HepG2 Assay for human Vitamin D Receptor Element (VDRE) (AID 2282968). To be noted: HepG2 VDRE cis-reporter transcription, actives raise or lower the signal. An outline of the steps:
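RT-PCR/CE readout of reporter mRNA; HepG2, transient transfection, 24 h dosing; DMSO baseline; bidirectional analysis.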

Test [18] addresses Glucocorticoid receptor (Homo sapiens) (UniProt P04150). In words: ATG_GR_TRANS: Attagene TRANS-FACTORIAL HepG2 Assay for human Glucocorticoid Receptor (GR) (AID 2282978; active means hit-call score of the fitted dose curve at least 0.9, where 1 is the maximum;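 further: activators score as hits since higher reporter transcript over DMSO is fitted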). The following applies: HepG2 Attagene TRANS GR reporter, mRNA transcription. The method in brief: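 Transient MRTU transfection of HepG2 (GAL4-UAS reporters, exogenous NR-GAL4 chimeras), 24 h dosing. Readout: reporter transcript via RT-PCR + capillary electrophoresis fluorescence. Positive direction vs DMSO baseline.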

Results filed as inconclusive are left out. Calls of active or inactive are those of the source. How the source made its calls, unless noted: active means hit-call score of the fitted dose curve at least 0.9, where 1 is the maximum; inactive means score below 0.9.

Hepatocyte nuclear factor 4-alpha (Homo sapiens), sequence (P41235 whole entry, looked up, the tested form may be a part): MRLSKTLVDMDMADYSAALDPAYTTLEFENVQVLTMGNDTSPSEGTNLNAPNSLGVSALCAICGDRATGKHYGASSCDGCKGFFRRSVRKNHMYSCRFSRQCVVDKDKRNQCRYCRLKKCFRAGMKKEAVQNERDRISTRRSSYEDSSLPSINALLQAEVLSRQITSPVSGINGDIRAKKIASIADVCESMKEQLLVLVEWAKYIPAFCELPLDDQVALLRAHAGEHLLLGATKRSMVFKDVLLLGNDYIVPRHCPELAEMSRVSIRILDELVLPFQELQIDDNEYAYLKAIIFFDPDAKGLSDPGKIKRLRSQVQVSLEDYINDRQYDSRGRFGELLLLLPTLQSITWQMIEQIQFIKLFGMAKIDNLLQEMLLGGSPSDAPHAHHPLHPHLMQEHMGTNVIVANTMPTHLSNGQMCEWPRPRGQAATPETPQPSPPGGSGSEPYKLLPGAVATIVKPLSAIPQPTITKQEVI
Nuclear respiratory factor 1 (Homo sapiens), sequence (Q16656 whole entry, looked up): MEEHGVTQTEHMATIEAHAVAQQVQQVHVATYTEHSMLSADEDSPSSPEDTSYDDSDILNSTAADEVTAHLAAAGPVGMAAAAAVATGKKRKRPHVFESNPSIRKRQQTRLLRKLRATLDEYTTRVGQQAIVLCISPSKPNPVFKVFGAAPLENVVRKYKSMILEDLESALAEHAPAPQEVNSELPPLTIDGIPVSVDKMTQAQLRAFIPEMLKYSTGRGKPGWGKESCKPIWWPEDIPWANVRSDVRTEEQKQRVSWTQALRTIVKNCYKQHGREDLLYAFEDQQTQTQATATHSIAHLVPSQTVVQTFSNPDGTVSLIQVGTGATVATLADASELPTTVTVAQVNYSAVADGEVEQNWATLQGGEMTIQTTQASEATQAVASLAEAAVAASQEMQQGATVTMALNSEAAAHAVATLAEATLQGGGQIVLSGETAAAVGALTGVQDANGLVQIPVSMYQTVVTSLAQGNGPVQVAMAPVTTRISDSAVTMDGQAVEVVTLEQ
Myc proto-oncogene protein (Homo sapiens), sequence (P01106 whole entry, looked up): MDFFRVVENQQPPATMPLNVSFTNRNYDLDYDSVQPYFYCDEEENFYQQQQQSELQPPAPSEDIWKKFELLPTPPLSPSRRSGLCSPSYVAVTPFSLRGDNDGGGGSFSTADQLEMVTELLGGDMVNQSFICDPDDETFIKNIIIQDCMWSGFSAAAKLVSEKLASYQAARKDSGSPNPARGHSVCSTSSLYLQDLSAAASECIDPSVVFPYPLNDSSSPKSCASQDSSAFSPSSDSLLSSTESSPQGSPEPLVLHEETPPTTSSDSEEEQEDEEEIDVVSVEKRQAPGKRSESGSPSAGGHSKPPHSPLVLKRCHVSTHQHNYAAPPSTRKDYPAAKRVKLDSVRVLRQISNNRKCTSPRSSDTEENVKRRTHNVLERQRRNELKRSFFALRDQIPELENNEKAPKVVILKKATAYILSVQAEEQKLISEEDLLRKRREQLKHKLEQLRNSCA
Transcriptional activator Myb (Homo sapiens), sequence (P10242 whole entry, looked up): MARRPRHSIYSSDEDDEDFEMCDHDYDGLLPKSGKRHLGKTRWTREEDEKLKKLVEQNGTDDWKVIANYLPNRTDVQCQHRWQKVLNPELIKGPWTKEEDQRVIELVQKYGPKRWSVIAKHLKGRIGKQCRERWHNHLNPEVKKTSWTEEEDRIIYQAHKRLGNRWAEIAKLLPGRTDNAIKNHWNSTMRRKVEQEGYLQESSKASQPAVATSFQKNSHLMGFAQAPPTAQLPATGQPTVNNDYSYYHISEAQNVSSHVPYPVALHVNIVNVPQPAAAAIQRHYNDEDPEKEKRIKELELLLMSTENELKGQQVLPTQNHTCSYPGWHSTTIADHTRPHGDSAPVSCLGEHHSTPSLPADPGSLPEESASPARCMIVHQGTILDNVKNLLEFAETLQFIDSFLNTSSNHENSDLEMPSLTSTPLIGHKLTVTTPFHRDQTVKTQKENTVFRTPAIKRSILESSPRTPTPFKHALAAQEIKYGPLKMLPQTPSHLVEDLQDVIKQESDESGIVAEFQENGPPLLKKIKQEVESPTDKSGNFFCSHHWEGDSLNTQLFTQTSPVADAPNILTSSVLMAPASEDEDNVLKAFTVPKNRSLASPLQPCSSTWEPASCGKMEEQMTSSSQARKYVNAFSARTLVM
Estrogen-related receptor gamma (Homo sapiens), sequence (P62508 whole entry, looked up, the tested form may be a part): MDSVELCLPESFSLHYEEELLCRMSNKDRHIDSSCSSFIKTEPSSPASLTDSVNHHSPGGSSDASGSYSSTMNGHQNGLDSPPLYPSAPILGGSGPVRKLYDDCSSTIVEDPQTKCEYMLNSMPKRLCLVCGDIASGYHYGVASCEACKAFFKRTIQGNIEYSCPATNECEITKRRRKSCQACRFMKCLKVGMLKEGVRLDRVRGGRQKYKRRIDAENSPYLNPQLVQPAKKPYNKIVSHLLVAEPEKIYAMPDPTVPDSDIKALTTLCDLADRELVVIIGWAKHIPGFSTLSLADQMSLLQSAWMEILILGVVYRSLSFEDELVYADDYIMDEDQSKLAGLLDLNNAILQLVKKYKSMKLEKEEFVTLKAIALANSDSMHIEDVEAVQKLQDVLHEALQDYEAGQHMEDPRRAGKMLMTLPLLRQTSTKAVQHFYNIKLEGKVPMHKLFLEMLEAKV
Oxysterols receptor LXR-beta (Homo sapiens), sequence (P55055 whole entry, looked up, the tested form may be a part): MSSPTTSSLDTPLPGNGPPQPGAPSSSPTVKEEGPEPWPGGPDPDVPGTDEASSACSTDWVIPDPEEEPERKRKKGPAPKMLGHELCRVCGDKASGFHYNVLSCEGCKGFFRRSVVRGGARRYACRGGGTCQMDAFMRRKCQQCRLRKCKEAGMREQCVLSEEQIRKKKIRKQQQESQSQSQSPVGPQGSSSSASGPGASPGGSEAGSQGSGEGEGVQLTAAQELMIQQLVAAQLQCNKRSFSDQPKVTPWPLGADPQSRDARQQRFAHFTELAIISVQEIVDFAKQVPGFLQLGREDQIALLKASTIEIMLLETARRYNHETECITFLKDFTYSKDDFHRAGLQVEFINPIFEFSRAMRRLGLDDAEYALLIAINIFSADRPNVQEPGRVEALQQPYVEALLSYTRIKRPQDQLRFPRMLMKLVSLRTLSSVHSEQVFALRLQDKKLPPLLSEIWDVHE
Nuclear receptor subfamily 4 group A member 2 (Homo sapiens), sequence (P43354 whole entry, looked up): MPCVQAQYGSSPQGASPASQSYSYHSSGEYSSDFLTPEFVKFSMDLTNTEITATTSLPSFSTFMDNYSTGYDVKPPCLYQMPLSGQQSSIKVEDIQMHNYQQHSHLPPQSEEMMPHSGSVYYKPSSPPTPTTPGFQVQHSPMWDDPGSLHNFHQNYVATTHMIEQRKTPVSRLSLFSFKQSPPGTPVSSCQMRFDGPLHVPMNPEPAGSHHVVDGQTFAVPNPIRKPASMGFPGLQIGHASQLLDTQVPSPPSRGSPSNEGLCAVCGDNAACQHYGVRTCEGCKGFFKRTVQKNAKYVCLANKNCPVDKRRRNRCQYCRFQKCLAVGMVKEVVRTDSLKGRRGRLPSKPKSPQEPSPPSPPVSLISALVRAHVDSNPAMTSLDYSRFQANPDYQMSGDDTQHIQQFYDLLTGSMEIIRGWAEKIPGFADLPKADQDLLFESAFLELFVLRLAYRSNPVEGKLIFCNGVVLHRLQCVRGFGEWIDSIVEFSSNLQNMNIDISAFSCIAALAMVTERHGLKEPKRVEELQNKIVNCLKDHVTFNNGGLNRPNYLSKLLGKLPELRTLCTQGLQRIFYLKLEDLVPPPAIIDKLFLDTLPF
Glucocorticoid receptor (Homo sapiens), sequence (P04150 whole entry, looked up, the tested form may be a part): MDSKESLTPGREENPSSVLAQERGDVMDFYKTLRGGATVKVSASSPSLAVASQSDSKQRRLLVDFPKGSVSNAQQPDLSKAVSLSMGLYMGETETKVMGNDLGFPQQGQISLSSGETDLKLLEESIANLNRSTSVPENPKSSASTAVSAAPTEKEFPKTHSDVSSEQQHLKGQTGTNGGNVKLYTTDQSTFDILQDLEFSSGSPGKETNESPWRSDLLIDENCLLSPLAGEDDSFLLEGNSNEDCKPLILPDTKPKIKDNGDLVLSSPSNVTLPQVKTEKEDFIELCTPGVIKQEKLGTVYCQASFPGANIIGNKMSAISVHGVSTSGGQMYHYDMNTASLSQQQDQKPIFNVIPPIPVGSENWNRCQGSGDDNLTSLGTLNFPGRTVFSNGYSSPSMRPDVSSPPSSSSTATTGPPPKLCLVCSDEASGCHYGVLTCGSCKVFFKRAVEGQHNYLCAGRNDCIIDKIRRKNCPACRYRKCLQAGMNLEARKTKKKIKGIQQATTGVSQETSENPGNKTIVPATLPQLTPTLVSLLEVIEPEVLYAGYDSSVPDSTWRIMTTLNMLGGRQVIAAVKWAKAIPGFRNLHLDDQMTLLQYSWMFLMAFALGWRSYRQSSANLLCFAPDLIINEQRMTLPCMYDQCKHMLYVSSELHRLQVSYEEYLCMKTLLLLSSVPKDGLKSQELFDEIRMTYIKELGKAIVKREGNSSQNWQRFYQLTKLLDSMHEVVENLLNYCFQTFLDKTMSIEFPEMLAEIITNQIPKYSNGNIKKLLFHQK

For `O=[Si]=O`, the result in test [1], in test [2], in test [3], in [4], in test [5] and in test [6] was inactive. Besides, the outcome in test [7], in test [8], in [9], in test [10], in test [11] and in test [12] was inactive. Besides, the outcome in [13], in [14], in test [15] and in test [16] was inactive.

Consider `CCCCOC(=O)CCCCC(=O)OCCCC`, for which the molecule was called inactive in [1], in test [2], in test [17], in test [4], in [5] and in [6]. In addition, the molecule was called inactive in [9], in test [10], in test [11], in test [12], in test [13] and in test [14]. Also, the outcome in test [15] and in test [16] was inactive. Also, in [18], the AC50 is 155 µM (active).

With `CC(=O)OCC(COC(C)=O)OC(C)=O`, the result in test [1], in test [2], in test [17], in test [4], in [6] and in test [18] was inactive. Also, the molecule was classed as inactive in [8], in test [9], in test [10], in test [13], in [14] and in test [15]. In addition, the outcome in [16] was inactive.

With `NC1CCCCC1`, the molecule was classed as inactive in test [1], in test [2], in [17], in [4], in test [7] and in test [9]. The call in test [10], in [13], in [14], in test [15] and in test [16] was inactive.

Usually AC50 stands for the concentration at which the activity in the assay is half-maximal.
